# Over roughly 33,000 sequences, “E-score (-0.5 to 0.5)” has its median near -0.011; the highest 2% begin near 0.28. What follows is part of a selection rich in the highest values, with near analogues and random picks from the rest.
# Target: T1, Gcr1 (UniProt P07261)
# T1 sequence: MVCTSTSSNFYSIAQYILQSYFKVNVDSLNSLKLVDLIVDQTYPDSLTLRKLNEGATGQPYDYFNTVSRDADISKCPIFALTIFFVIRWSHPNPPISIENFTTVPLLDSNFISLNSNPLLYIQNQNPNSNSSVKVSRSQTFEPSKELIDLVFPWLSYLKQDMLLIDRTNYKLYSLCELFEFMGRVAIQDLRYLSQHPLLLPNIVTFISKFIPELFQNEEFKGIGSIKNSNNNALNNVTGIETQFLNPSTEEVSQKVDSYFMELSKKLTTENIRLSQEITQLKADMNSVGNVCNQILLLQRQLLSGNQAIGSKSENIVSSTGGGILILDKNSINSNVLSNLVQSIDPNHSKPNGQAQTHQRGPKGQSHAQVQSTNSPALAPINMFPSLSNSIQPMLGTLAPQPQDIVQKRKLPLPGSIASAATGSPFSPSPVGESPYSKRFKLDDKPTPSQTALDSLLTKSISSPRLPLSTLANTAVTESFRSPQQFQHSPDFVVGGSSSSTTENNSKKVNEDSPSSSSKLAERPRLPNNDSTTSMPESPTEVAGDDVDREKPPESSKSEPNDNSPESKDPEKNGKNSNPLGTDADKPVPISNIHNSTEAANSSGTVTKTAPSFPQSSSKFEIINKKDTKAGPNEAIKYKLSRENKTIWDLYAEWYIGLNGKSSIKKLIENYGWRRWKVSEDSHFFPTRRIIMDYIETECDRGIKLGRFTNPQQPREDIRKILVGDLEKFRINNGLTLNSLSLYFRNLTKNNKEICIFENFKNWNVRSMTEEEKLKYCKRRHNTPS
# Assay: PBM E-score (8-mer binding enrichment) (E-score (-0.5 to 0.5)); higher = stronger / more preferred TF binding
# Settings: protein concentration: 100 nM; construct: GST-full length
# Outline: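 Using PURExpress in vitro transcription/translation, GST-tagged yeast transcription factors were made in full-length or DNA-binding-domain form. These were applied at about 100-200 nM to double-stranded universal all-10-mer Agilent arrays, and bound protein was detected with fluorescent anti-GST. Scans were normalised with masliner before the Universal PBM Analysis Suite assigned E-scores to ungapped eight-base words pooled with their reverse complements.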
row,Sequence,PBM E-score
1,CACTCCAG,0.0875
2,ATATTTGA,0.0958
3,AATAGACT,0.0888
4,GCTGACTA,-0.0111
5,AAATCTTA,0.111
6,ACAAGCTA,-0.0171
7,CTGGCGTC,0.279
8,CTTCCAAC,0.181
9,ATTCCAGC,0.299
10,CTCTGCGC,-0.22
11,ATGACCCG,-0.321
12,GTCACTAA,0.107
13,AGAACCAC,0.035
14,ACCGCGGC,0.143
15,AAAAGTAG,0.295
16,GATTAGGC,-0.0727
17,CAAGCCTC,-0.0336
18,GGGCGCCC,0.459
19,ACAGCCAC,-0.00306
20,TCACTAAA,0.134
21,CGCAGCCG,0.0939
22,CAATAGGA,0.13
23,AGGCCAGG,-0.25
24,ATTTGGAG,0.0526
25,GGGCTCAC,-0.096

row,Sequence,PBM E-score
1,GATCCCAC,0.235
2,ACGTCAGA,-0.0561
3,GAGCACCA,0.207
4,CCGGAAGC,0.439
5,CTGGTTGC,0.288
6,CAAAGACC,0.00996
7,AGATTTCG,0.113
8,CCTATTGC,-0.0151
9,ACTATTGC,0.0299
10,CGACTCCA,0.0419
11,ACGGGAAT,0.111
12,GGCAGCAC,-0.0566
13,CGCTCCGA,-0.0796
14,AGGTATCC,0.28
15,ATGCGCCC,0.0661
16,GTAAAGGA,0.149
17,GGCCCCCA,0.231
18,CGAGTAGC,-0.018
19,AGAAGCTA,0.338
20,CATCCAAG,-0.0862
21,CGCAACAG,-0.0598
22,CGAGCTTC,0.371
23,CGAACCAA,-0.0751
24,GGACGCTA,0.363
25,ATATAGAG,0.133

row,Sequence,PBM E-score
1,GCCAGCGA,-0.0966
2,GATGGCCA,-0.214
3,ACAGCTCA,-0.146
4,CATCCAGA,0.268
5,GTTTATAA,0.129
6,CCCAGCTA,-0.0278
7,GACACCTA,0.0961
8,TACCAGCA,0.0312
9,CGTTCCTA,0.15
10,GCATCCCA,0.309
11,ATAGGGTC,-0.162
12,ACGGCTCT,-0.00284
13,AGTGGATA,0.0533
14,CTCTAAGA,-0.00019
15,GAGGAACA,-0.193
16,ATGTTCCG,-0.119
17,AAGGACGC,0.256
18,GGCACCAC,0.249
19,ACCGTCCT,-0.196
20,CAGGAATA,0.134
21,GCACCATA,0.228
22,GAGCGACA,-0.0391
23,CTCCCCGC,0.196
24,CCCCAGAG,-0.0817
25,CGTGAACG,0.0112

row,Sequence,PBM E-score
1,GAGAATCC,0.236
2,CATTCCAC,0.0952
3,CCGTCTCG,-0.0715
4,AGAGCTTC,0.267
5,AACTGTAC,-0.166
6,GTTCATAA,0.0771
7,AGTATAAA,0.0707
8,CAACTCAA,0.0769
9,CCACCCTC,-0.00165
10,ATCGATCC,-0.0388
11,CTGGAATA,0.259
12,CAAGCGCG,-0.0724
13,CGCAACCA,0.147
14,ACGCGTCC,0.292
15,AAGGTTCA,-0.179
16,AAGGAGGT,-0.0668
17,AACAATGT,0.0351
18,ACTGCACC,0.014
19,CATTGGAA,0.106
20,AGCACTAA,-0.0258
21,GGCGCCGA,0.286
22,GGGTGGAA,-0.113
23,GAAGGGAC,-0.279
24,ATATGCAT,-0.0625
25,ACTAACCA,0.117

row,Sequence,PBM E-score
1,ATCTGGAA,0.333
2,AGGCGTCC,0.387
3,CACTTCCG,0.0282
4,AACGTCTA,0.00101
5,GCATCCAA,0.366
6,GCAGCCAC,0.383
7,CCTTCTAA,-0.0438
8,GGACGCAC,0.127
9,ACTTCCTC,0.243
10,CAAGCCGC,-0.00721
11,GTACAAAA,-0.0647
12,CCTAGAGG,0.0618
13,GAATCCCA,0.367
14,CGACCGTC,-0.41
15,CGTCTCCA,0.284
16,AAGTGGTC,0.0307
17,CCGTCCCC,0.00017
18,CACTGGAC,0.0576
19,GAGGATGC,0.423
20,GAGATGCC,0.158
21,AGAATCTA,0.219
22,GCCACTAA,0.366
23,AAATCCCA,0.107
24,GACAGGAA,0.316
25,AATCCGTC,-0.0275

row,Sequence,PBM E-score
1,ATAATGGC,-0.00297
2,AGATGACG,-0.0775
3,GCTTCCAA,0.443
4,AAGATGCA,0.0396
5,ACGCGTCA,-0.171
6,ATGGTGCC,0.227
7,GATTAAAA,0.249
8,CAGTGGGC,-0.0102
9,AGAACTGG,0.262
10,AACCAAGG,-0.00121
11,AATGCCAC,-0.0507
12,AAACCAAC,0.0391
13,ATTAGTGG,0.388
14,TAGAAGAA,0.352
15,CGGGCTTC,0.415
16,CTATTTAA,0.309
17,CAGTTCGG,0.0773
18,AGCTTCAT,0.0447
19,ATACGCAG,0.281
20,CACAGCCC,-0.232
21,ACTGGAGC,0.0795
22,CCGCAACA,-0.0641
23,ATGGTTGC,0.274
24,CTAGAAGC,0.154
25,AAGTGGTA,0.176

row,Sequence,PBM E-score
1,GCACTAAA,0.0118
2,ATTCAAGC,-0.0491
3,CCATATCG,0.05
4,AATTGTTA,0.116
5,AACTAGGC,0.122
6,GGCTGCCC,0.272
7,AACTGCCT,-0.0496
8,GAACTGGA,0.303
9,CACTGGAA,0.318
10,GCCCTGGA,-0.0767
11,TACCTAAA,0.0795
12,AGTTGGAA,0.187
13,GGTGTGAA,-0.0292
14,CACGGAGC,0.101
15,CAACGCAC,-0.152
16,CCGGCACC,0.28
17,CCGGCGCG,-0.112
18,GTCACCAA,0.0813
19,GGGAACCA,0.314
20,CCGCAAAA,0.0921
21,CGGGTTCC,0.411
22,AAGCGTCC,0.323

# — the supplement of paper PMC3334620
